Results filed as inconclusive are left out. Entries that show only a call come without a potency. Activity calls are given as the source filed them. Calls follow the shape of the dose curve; as a rule, active = well fitted inhibition curve with a large enough effect; inconclusive = small, poorly fitted or top-dose-only effect; inactive = flat fitted curve, though single readings scatter.
What follows are molecules tested against Ubiquitin carboxyl-terminal hydrolase 1 (Homo sapiens) (UniProt O94782) (assay: Inhibitors of USP1/UAF1: Pilot qHTS (AID 504865;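 also: rhodamine fluorescence freed from ubiquitin-rhodamine substrate followed over time; top concentration of the series differs between compounds; nearly all actives have a fitted effect of over 35% in size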)). Settings: purified USP1/UAF1, Ub-rhodamine cleavage fluorescence; series mostly up to 114 µM.
Sequence of Ubiquitin carboxyl-terminal hydrolase 1 (Homo sapiens) (O94782 whole entry, looked up): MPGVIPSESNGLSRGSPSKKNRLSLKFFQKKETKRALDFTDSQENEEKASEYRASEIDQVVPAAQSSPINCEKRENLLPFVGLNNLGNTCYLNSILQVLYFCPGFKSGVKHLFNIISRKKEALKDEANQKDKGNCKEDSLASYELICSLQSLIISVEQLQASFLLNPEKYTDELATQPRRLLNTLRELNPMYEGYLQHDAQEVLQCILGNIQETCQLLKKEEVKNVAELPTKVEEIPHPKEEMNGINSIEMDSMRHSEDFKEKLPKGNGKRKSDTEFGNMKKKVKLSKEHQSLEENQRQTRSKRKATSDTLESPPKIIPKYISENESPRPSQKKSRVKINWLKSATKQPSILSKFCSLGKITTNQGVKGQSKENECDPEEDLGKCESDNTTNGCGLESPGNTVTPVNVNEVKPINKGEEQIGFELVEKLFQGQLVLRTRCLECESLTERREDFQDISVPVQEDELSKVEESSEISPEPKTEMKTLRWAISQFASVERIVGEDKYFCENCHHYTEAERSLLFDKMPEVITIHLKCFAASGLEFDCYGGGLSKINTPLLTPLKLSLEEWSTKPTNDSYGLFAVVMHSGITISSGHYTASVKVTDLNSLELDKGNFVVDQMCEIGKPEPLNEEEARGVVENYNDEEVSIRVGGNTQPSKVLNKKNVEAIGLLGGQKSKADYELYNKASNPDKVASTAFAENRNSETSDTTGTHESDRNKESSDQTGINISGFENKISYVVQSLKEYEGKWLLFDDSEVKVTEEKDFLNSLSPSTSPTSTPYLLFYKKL
Procedure, shortened: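 Deubiquitinase activity followed as kinetic rhodamine fluorescence release from 150 nM Ub-Rho. 1 nM USP1/UAF1 with compound, after 15 min room-temperature preincubation, in HEPES pH 7.8 buffer containing TCEP, EDTA, BSA and Tween-20.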

SMILES	Potency
CCCCCCCCCCCCCC(=O)OCC(COP(=O)([O-])OCC[N+](C)(C)C)OC(=O)CCCCCCCCCCCCC (centres undefined)	inactive
c1ccc2c(c1)OCC(CN1CCCCC1)O2 (centres undefined)	inactive
CN(C)C=Nc1c(I)cc(I)c(CCC(=O)O)c1I	inactive
O=[n+]1ccn([O-])c2ccccc21	inactive
CC(=O)Nc1ccc(OC(=O)c2ccccc2O)cc1	inactive
O=C(O)c1ccc(OCCn2ccnc2)cc1	inactive
O=C(O)c1ccc(NC(=O)[C@H](Cc2ccc(O)cc2)NC(=O)c2ccccc2)cc1	inactive
C#C[C@]1(O)CC[C@@H]2[C@H]3CCC4=CC(=O)CC[C@H]4[C@H]3C(=C)C[C@@]21CC	inactive
CN1C(=O)OC(C)(C)C1=O	inactive
CCN(CC)C(=O)c1cccnc1	inactive
O=C(O)COc1ccccc1/C=N/NC(=O)c1ccncc1	inactive
CC(C)(Oc1ccc(C2CCCc3ccccc32)cc1)C(=O)O (centres undefined)	inactive
O=C(OC1C[C@@H]2CC3C[C@H](C1)N2CC3=O)c1c[nH]c2ccccc12 (some centres undefined)	inactive
FC(F)(F)COCC(F)(F)F	inactive
COC(=O)C(CN)c1c[nH]c2ccc(OC)cc12 (centres undefined)	inactive
CC(=O)NCCCS(=O)(=O)O	inactive
CSCCC(N)C(=O)O (centres undefined)	inactive
COC(=O)[C@@H](N)CS	inactive
O=C1CCC(c2ccccc2)(C2CCN(Cc3ccccc3)CC2)C(=O)N1 (centres undefined)	inactive
Cc1nc(NS(=O)(=O)c2ccc(N)cc2)nc(C)c1Br	inactive

SMILES	Potency
N=C(N)c1ccc(/C=C/c2ccc(C(=N)N)cc2O)cc1	inactive
O=C(/C=C/c1cccc(F)c1)NC1CC1	inactive
O=C(Nc1ccc(O)cc1)c1ccccc1O	inactive
C=Cc1ccc(S(=O)(=O)O)cc1	inactive
CC(C)NCC(O)COc1ccccc1-n1cccc1 (centres undefined)	inactive
CN1c2c(nc(N)[nH]c2=O)NCC1CNc1ccc(C(=O)NC(CCC(=O)O)C(=O)O)cc1 (centres undefined)	inactive
CCSc1ccc2c(c1)N(CCCN1CCN(C)CC1)c1ccccc1S2	inactive
Oc1ccc(Cl)c2c1CCC2	inactive
FC(F)OC(Cl)C(F)(F)F (centres undefined)	inactive
CC1CCCCN1CCCOC(=O)c1ccccc1 (centres undefined)	inactive
O=P(O)(O)OC[C@H]1O[C@](O)(COP(=O)(O)O)[C@@H](O)[C@@H]1O	inactive
COC(=O)CCC[N+](C)(C)C	inactive
C/C(=C\C(=O)OCCCCCCCCC(=O)O)C[C@@H]1OC[C@H](C[C@@H]2O[C@H]2[C@@H](C)[C@H](C)O)[C@@H](O)[C@H]1O	inactive
CC12CCC(C1)C(C)(C)C2=O (centres undefined)	inactive
CN[C@@H]1[C@H](O[C@H]2[C@H](O[C@H]3[C@H](O)[C@@H](O)[C@H](N=C(N)N)[C@@H](O)[C@@H]3N=C(N)N)O[C@@H](C)[C@]2(O)C=O)O[C@@H](CO)[C@H](O)[C@H]1O	inactive
S=C=Nc1ccc(N=C=S)cc1	inactive
CC1=C(/C=C/C(C)=C/C=C/C(C)=C/C(=O)Oc2c(C)c(C)c3c(c2C)CC[C@@](C)(CCC[C@H](C)CCC[C@H](C)CCCC(C)C)O3)C(C)(C)CCC1	inactive
CC(C)CCC[C@@H](C)[C@H]1CC[C@H]2[C@@H]3CC=C4C[C@@H](O)CC[C@]4(C)[C@H]3CC[C@]12C	inactive
O=C(O)CC/C=C\CC[C@@H]1[C@@H](N2CCCCC2)[C@@H](O)C[C@@H]1OCc1ccc(-c2ccccc2)cc1	inactive

— PubChem BioAssay (NCATS)
